The campaign covered roughly 360,000 compounds. About 2,900 (0.81%) were called active. The sample holds actives, similar compounds and a random draw of the others, so the mix is not that of the screen.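 The calls were made as follows: active = inhibition above the mean inhibition across every tested compound plus 3 SD (cut at about 22% in these data); inactive = the rest.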
The molecules below were run against Perilipin-5 (Homo sapiens) + 1-acylglycerol-3-phosphate O-acyltransferase ABHD5 (Homo sapiens) (UniProt Q00G26+Q8WTS1) (assay: blockers of ABHD5 binding to perilipin-5 – cell lysate, split luciferase complementation, luminescence, primary screen (AID 602281;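 also: 0% = DMSO only wells and the 100% control is not disclosed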)). Details: Split G. princeps luciferase complementation, 4 h, at 4 µM, hits give high values.
Sequence of Perilipin-5 (Homo sapiens) + 1-acylglycerol-3-phosphate O-acyltransferase ABHD5 (Homo sapiens) (Q00G26 whole entry, looked up): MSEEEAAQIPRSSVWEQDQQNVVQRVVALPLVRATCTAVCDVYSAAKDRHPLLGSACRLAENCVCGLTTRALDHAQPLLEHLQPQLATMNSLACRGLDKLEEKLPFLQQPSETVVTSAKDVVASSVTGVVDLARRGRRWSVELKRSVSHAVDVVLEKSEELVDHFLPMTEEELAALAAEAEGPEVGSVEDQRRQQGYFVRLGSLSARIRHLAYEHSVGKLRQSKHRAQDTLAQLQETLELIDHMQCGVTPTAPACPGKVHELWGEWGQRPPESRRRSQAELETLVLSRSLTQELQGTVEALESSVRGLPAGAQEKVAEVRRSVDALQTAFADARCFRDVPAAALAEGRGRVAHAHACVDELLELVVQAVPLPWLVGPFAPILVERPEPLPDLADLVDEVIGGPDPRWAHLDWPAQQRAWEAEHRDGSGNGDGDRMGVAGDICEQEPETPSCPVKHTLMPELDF
Sequence of Perilipin-5 (Homo sapiens) + 1-acylglycerol-3-phosphate O-acyltransferase ABHD5 (Homo sapiens) (Q8WTS1 whole entry, looked up): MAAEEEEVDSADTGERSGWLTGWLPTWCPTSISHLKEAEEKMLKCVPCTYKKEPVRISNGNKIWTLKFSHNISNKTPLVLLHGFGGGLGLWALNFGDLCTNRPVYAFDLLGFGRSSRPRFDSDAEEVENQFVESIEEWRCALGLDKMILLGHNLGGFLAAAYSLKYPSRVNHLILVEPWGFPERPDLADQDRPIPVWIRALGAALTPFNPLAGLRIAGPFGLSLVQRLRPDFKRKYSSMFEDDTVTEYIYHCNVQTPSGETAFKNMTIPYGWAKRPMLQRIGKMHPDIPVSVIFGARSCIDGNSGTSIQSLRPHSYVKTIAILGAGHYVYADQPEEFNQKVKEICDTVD

Compound | inhibition
CCc1ccc(N(CC(=O)NCc2cccnc2)S(=O)(=O)c2ccccc2)cc1 | 8.86% (inactive)
CC1CCC(NS(=O)(=O)c2ccc3c(c2)CC(=O)N3)CC1 (stereo not drawn) | 2.49% (inactive)
COc1cc2c(C(=O)N(C)c3cc(Cl)ccc3OC)cn(C)c(=O)c2cc1OC | -8.81% (inactive)
O=c1[nH]c(/C=C\c2cccc(C(F)(F)F)c2)nc(O)c1[N+](=O)[O-] | 42.7% (active)
O=C(O)CCn1cc(/C=C/C(=O)c2ccc(Cl)cc2)c(-c2cccc(Br)c2)n1 | 22.9% (active)
CCN1/C(=C\c2ccc3ccccc3[n+]2CC)Sc2cc(C)ccc21 | 28.2% (active)
Cc1cc(C)cc(N)c1 | -4.69% (inactive)
Cc1ccc2nc(-c3ccco3)c(Cc3cccc(Cl)c3)n2c1 | 32.1% (active)
Oc1c(CN2CCOCC2)ccc(CN2CCOCC2)c1O | -0.13% (inactive)
CCOC(=O)CSc1nc(C)c(Oc2ccc(Cl)cc2Cl)c(=O)[nH]1 | -1.81% (inactive)
CC1(C)CCSC(/C=C/c2ccccc2)=N1 | 40.5% (active)
CCC(=O)Nc1ccc(C(=O)CSc2nnc(CNc3ccc(Cl)cc3)o2)cc1OC | -15.2% (inactive)
Cc1cc2nc(-c3ccc(Cl)cc3)c(Cc3cccc(F)c3)n2c(C)c1Br | -5.68% (inactive)
Cc1ccc(C(=O)NC(=S)NCc2cccnc2)cc1 | 2.77% (inactive)
CCOCN(C(=O)Cn1c(C(C)O)nc2ccccc21)c1c(C)cccc1CC (stereo not drawn) | -2.38% (inactive)
CN1c2ccc(C=O)c3c(C=O)ccc(c23)N(C)C1(C)C | 7.33% (inactive)
COc1ccc(C(C(=O)NCc2ccccc2)N(Cc2cccs2)C(=O)c2cnccn2)cc1 (stereo not drawn) | -0.58% (inactive)
CC1(C(=O)NCc2cccc3ccccc23)CCN1Cc1ccc(-c2ccccc2)o1 (stereo not drawn) | 40.4% (active)
Cc1cn(C2C=CC(CO)O2)c(=O)[nH]c1=O (stereo not drawn) | 6.6% (inactive)
Cc1cc(C)c(C)c(S(=O)(=O)Nc2ccc(O)cc2)c1C | 4.3% (inactive)
CCN(CC)S(=O)(=O)c1cccc(-c2n[nH]c(=S)n2/N=C/c2ccc(C(=O)OC)cc2)c1 | -11.2% (inactive)
CC1CCCCC1NC(=O)CSc1nnc(-c2ccncc2)n1CCCN(C)C (stereo not drawn) | 3.79% (inactive)
C#CCOCCOCCOCCNc1nc(N2CCOCC2)nc(N2CCN(C(=O)[C@H](Cc3ccc(O)cc3)n3cc(CCO)nn3)CC2)n1 | -5.39% (inactive)
CCN(C(=O)CSc1nc(N)cc(=O)[nH]1)C1CCS(=O)(=O)C1 (stereo not drawn) | -2.61% (inactive)
CCCn1c(N)c(N(CCOC)C(=O)C2CCCC2)c(=O)[nH]c1=O | -0.19% (inactive)
CN(C)c1cccc(C(=O)N2CCC(n3nccc3NC(=O)C3CCOC3)CC2)c1 (stereo not drawn) | -0.66% (inactive)

Compound | inhibition
COc1cccc(C(CC(=O)NCCN2CCOCC2)NS(=O)(=O)c2ccc(C)cc2)c1OC (stereo not drawn) | 9.39% (inactive)
Cc1ccc(CN2C(=O)CCC2C(=O)NCCCN2CCCCC2C)cc1 (stereo not drawn) | 1.42% (inactive)
COc1ccc(/C(O)=C2/C(=O)C(=O)N(CC3CCCO3)C2c2ccc(OC)c(OC)c2)cc1 (stereo not drawn) | 1.46% (inactive)
O=C(O)c1ccc2c(=O)n3c(nc2c1)/C(=C/c1ccc(Cl)c([N+](=O)[O-])c1)CC3 | 3.3% (inactive)
COC(=O)C1(C)NC(c2ccccc2OC)C2C(=O)N(c3ccccc3)C(=O)C21 (stereo not drawn) | 69.3% (active)
NS(=O)(=O)c1ccc(NC(=O)COC(=O)C2(c3ccc(F)cc3)CCCC2)cc1 | -6.25% (inactive)
CSc1ccc(CN2CCC2(C)C(=O)NCc2ccccc2Br)cc1 (stereo not drawn) | -5.69% (inactive)
CCOCCOC(=O)C1=C(C)N(C)C(=O)NC1c1ccccc1F (stereo not drawn) | 2.63% (inactive)
O=C(COC(=O)c1ncc(Cl)c(Cl)c1Cl)NCc1cccs1 | 0.28% (inactive)
CC1CCCN(CC(=O)Nc2cc(Cl)ccc2Oc2ccccc2)C1 (stereo not drawn) | -6.16% (inactive)
c1ccc(CCc2ccccn2)cc1 | -3.97% (inactive)
CCC(=O)N1CCc2cc(Br)c(S(=O)(=O)NCCN3CCCCC3CC)cc21 (stereo not drawn) | 6.34% (inactive)
Cc1ccc(NC(=O)c2ccc(Cl)nc2)cc1S(=O)(=O)N1CCOCC1 | -3.8% (inactive)
Cc1cccc(NC(=O)c2ccc(OCC(=O)NCc3ccccc3)cc2)c1C | -5.25% (inactive)
CCn1cc(C(=O)N2CC(C)CC(C)C2)c(=O)c2cc(S(=O)(=O)N3CCCC3)ccc21 (stereo not drawn) | -1.5% (inactive)
COc1ccc(C(=O)C(OP(=O)(OC)OC)c2ccccc2OC)cc1 (stereo not drawn) | 0.08% (inactive)
COC(=O)C[C@H]1C[C@@H]2c3cc(NC(=O)Nc4ccccc4)ccc3O[C@@H]2[C@@H](CO)O1 | 3.8% (inactive)
CSc1sc(C(=O)NC(=O)NCc2cccnc2)c(C)c1-c1ccon1 | 6.42% (inactive)
O=C(NC1=CC(=O)c2ccccc2C1=O)c1ccccc1 | 84.6% (active)
Cc1cc(N2CCCC2=O)cc(C)c1S(N)(=O)=O | -1% (inactive)
CCOC(=O)CCC(=O)OCC(=O)NC(C)C1CC2CCC1C2 (stereo not drawn) | -2.3% (inactive)
Cc1csc2ncc(C(=O)N(Cc3ccccc3)c3ccccn3)c(=O)n12 | 3.35% (inactive)
O=C(/C=C/c1ccc(Cl)c([N+](=O)[O-])c1)c1ccc(O)cc1 | 67.9% (active)
CCCn1c(SCC(=O)Nc2c(C)cccc2C)nnc1C(C)C | 5.88% (inactive)
Cn1c2c(c(=O)n(C)c1=O)C(c1cccc(F)c1)C(C#N)=C(N)O2 (stereo not drawn) | 12.7% (inactive)
O=C(O)c1cccnc1NC1CCCC1 | 7.94% (inactive)

Compound | inhibition
O=S(=O)(c1ccc2ccccc2c1)N1CCN(S(=O)(=O)N2CCOCC2)CC1 | -1.34% (inactive)
NC[C@H](Cc1ccccc1)NCCc1cc(C(F)(F)F)cc(C(F)(F)F)c1 | 5.8% (inactive)
COC(=O)[C@@]1(Cc2ccc(F)cc2)[C@H]2c3cc(C(=O)N4CCCC4)n(Cc4ccc(OC(F)(F)F)cc4)c3C[C@H]2CN1C(=O)c1ccccc1 | 22.3% (active)
COc1ccccc1-c1sc2ccccc2c1-c1ccc(Br)nc1 | -7.49% (inactive)
CC1CSc2nnc(CCc3ccccc3)n21 (stereo not drawn) | 0.6% (inactive)
Fc1ccc(CNCc2ccc(Br)cc2)cc1 | 3.28% (inactive)
Cc1ccc(-n2nc(-c3ccco3)cc2C(=O)NCc2cccnc2)cc1 | 36.3% (active)
Cc1cccc(C)c1NC(=O)CCCSc1nnc(-c2ccco2)n1-c1ccccc1 | -1.49% (inactive)
O=C1C=C(c2ccc(Cl)cc2)C(=O)N1Nc1ccccc1 | 66.8% (active)
CC1CC(C)CN(S(=O)(=O)c2cccc3nonc23)C1 (stereo not drawn) | -3.19% (inactive)
CC(NC(=O)Nc1cccc([N+](=O)[O-])c1)c1ccc2c(c1)OCO2 (stereo not drawn) | 8.55% (inactive)
COc1cc(CNCCN(C)C)ccc1OCc1c(F)cccc1Cl | 11.6% (inactive)
COCCN1Cc2cccc(C(=O)Nc3ccccc3OC)c2C1=O | 2.14% (inactive)
N#C/C(=C(\O)C(F)(F)F)c1nnc2n1CCCCC2 | 4.79% (inactive)
COc1ccc(N/C=C(\C2OC(=O)c3ccccc32)[N+](=O)[O-])cc1 (stereo not drawn) | 42.9% (active)
CC(C)CNC(=S)NNC(=O)c1nn(C)cc1Cl | -4.74% (inactive)
COc1ccccc1CNS(=O)(=O)c1cc(C(=O)NCc2ccccn2)c(Cl)cc1Cl | 2.36% (inactive)
COc1cc(/C=C/CO)cc(OC)c1O[C@@H]1O[C@H](CO)[C@@H](O)[C@H](O)[C@H]1O | -1.15% (inactive)
Cc1ccc(C(=O)NCC(=O)OCC(=O)Nc2cccc(S(=O)(=O)N3CCCC3)c2)cc1C | -2.63% (inactive)
COCCN(CCOC)c1nc(N)c2c(N)nc3c(c2c1C#N)CC(=O)N3Cc1ccc(Cl)cc1 | 32.7% (active)
C=C(C)C(=O)O[C@H]1C/C(C)=C\C(=O)/C=C(\C)[C@H](O)[C@@H]2OC(=O)C(=C)[C@@H]21 | 27% (active)
Cc1ccc(NC(=O)CCC(=O)c2ccc(Br)cc2)cc1 | 4.03% (inactive)
CC1=CC(C)(C)Nc2ccc(OC(=O)C(Cc3ccccc3)N3C(=O)C4CCCCC4C3=O)cc21 (stereo not drawn) | 47% (active)
Cc1[nH]c(=O)c(C(=O)/C=C/c2ccccc2)c2c1CCCC2 | 32.6% (active)
C=CCNC(=O)/C=C/c1ccc(C(C)C)cc1 | -1.9% (inactive)
O=C(c1cccc(F)c1)N1CCC(O)(c2cccnc2)CC1 | 0.25% (inactive)

— PubChem BioAssay AID602281 (The Scripps Research Institute Molecular Screening Center, 2012)
